“And” between values parts separate entries of the source, which are not always exact repeats. Identical values can stand only once. In all, about 5,500 compounds went through this assay and about 2,000 (36%) were called active. Not shown: some 18% with an inconclusive outcome. Cut-off read from the data, not from the text of the source: active = normalized growth mostly below about 0.91 (no sharp cut-off); inconclusive = no clear call, values can overlap the other calls; inactive = mostly above about 0.92. Some of the results follow.
Test: chemical genetic growth profiling, strain panel (AID 1159580);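 note: tested at 20 µM; growth read once vehicle control cultures reached saturation at 30 °C; 1 = growth at the plate median or of vehicle wells; lower values mean less growth of the strain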
Details: S. cerevisiae deletion strains, growth OD

Measured: normalized growth

CC1(C)O[C@@H]2CC3C4C[C@H](F)C5=CC(=O)CC[C@]5(C)C4[C@@H](O)C[C@]3(C)[C@]2(C(=O)CO)O1 (stereo partly specified)
inactive: locus YAL013W, strain DEP1, stronger effect = lower value 1.02 | locus YAL021C, strain ccr4, stronger effect = lower value 0.971 | locus YAL026C, strain drs2, stronger effect = lower value 1.01 | locus YAL030W, strain snc1, stronger effect = lower value 1.01 | locus YBL061C, strain skt5, stronger effect = lower value 1.01 | locus YBR009C, strain hhf1, stronger effect = lower value 1 | locus YBR021W, strain FUR4, stronger effect = lower value 1.02 | locus YBR023C, strain chs3, stronger effect = lower value 1 | locus YBR171W, strain sec66, stronger effect = lower value 1.01 | locus YBR229C, strain ROT2, stronger effect = lower value 1.01 | locus YBR231C, strain swc5, stronger effect = lower value 1 | locus YBR279W, strain paf1, stronger effect = lower value 0.994 | locus YCL011C, strain gbp2, stronger effect = lower value 1 | locus YCL016C, strain dcc1, stronger effect = lower value 0.992 | locus YCL029C, strain bik1, stronger effect = lower value 1.01 | locus YCL069W, strain vba3, stronger effect = lower value 1 | locus YCR088W, strain abp1, stronger effect = lower value 1.01 | locus YDL005C, strain med2, stronger effect = lower value 1.03 | locus YDL035C, strain GPR1, stronger effect = lower value 1.01 | locus YDL040C, strain nat1, stronger effect = lower value 1.01 | locus YDL074C, strain BRE1, stronger effect = lower value 1.04 | locus YDL101C, strain DUN1, stronger effect = lower value 1.02 | locus YDL134C, strain PPH21, stronger effect = lower value 1.01 | locus YDL185W, strain tfp1, stronger effect = lower value 1.01 | locus YDL192W, strain arf1, stronger effect = lower value 1.01 | locus YDR001C, strain nth1, stronger effect = lower value 1 | locus YDR069C, strain doa4, stronger effect = lower value 1.01 | locus YDR101C, strain arx1, stronger effect = lower value 0.998 | locus YDR137W, strain rgp1, stronger effect = lower value 0.995 | locus YDR150W, strain NUM1, stronger effect = lower value 1.03 | locus YDR159W, strain sac3, stronger effect = lower value 0.939 | locus YDR162C, strain NBP2, stronger effect = lower value 1.03 | locus YDR195W, strain ref2 0.991 | locus YDR297W, strain sur2, stronger effect = lower value 1.01 | locus YDR318W, strain mcm21, stronger effect = lower value 0.999 | locus YDR334W, strain swr1, stronger effect = lower value 1.01 | locus YDR335W, strain msn5, stronger effect = lower value 1 | locus YDR388W, stronger effect = lower value 1.01 | locus YDR392W, strain spt3, stronger effect = lower value 0.931 | locus YDR502C, strain sam2, stronger effect = lower value 1 | locus YEL003W, strain gim4, stronger effect = lower value 0.999 | locus YEL037C, strain rad23, stronger effect = lower value 1.01 | locus YEL061C, strain CIN8 (second series), stronger effect = lower value 1.01 | locus YEL061C, strain CIN8, stronger effect = lower value 1.01 | locus YER015W, strain faa2, stronger effect = lower value 1.01 | locus YER016W, strain bim1, stronger effect = lower value 1 | locus YER110C, stronger effect = lower value 0.998 | locus YER111C, strain swi4, stronger effect = lower value 1 | locus YER155C, strain BEM2 (second series), stronger effect = lower value 1.03 | locus YER155C, strain BEM2, stronger effect = lower value 1 | locus YER167W, strain BCK2, stronger effect = lower value 1.01 | locus YFR010W, strain ubp6, stronger effect = lower value 1.01 | locus YGL078C, strain dbp3, stronger effect = lower value 0.995 | locus YGL086W, strain mad1, stronger effect = lower value 1 | locus YGL167C, strain pmr1, stronger effect = lower value 0.996 | locus YGL173C, strain kem1, stronger effect = lower value 1.02 | locus YGL227W, strain vid30, stronger effect = lower value 1 | locus YGL240W, strain doc1, stronger effect = lower value 1 | locus YGL248W, strain PDE1, stronger effect = lower value 1.01 | locus YGL253W, strain hxk2, stronger effect = lower value 1 | locus YGR078C, strain PAC10, stronger effect = lower value 1.02 | locus YGR135W, strain pre9, stronger effect = lower value 1 | locus YGR229C, strain SMI1, stronger effect = lower value 1.02 | locus YGR252W, strain gcn5, stronger effect = lower value 0.983 | locus YHR013C, strain ard1, stronger effect = lower value 0.994 | locus YHR027C, strain rpn1, stronger effect = lower value 1.02 | locus YHR030C, strain SLT2, stronger effect = lower value 1 and 1.02 | locus YHR079C, strain IRE1 (second series), stronger effect = lower value 0.999 | locus YHR079C, strain IRE1, stronger effect = lower value 1.03 | locus YHR094C, strain hxt1, stronger effect = lower value 1.01 | locus YHR129C, strain ARP1, stronger effect = lower value 1.01 | locus YHR142W, strain chs7, stronger effect = lower value 1 | locus YHR200W, strain rpn10, stronger effect = lower value 1.01 | locus YIL066C, strain RNR3, stronger effect = lower value 1 | locus YIL073C, strain SPO22, stronger effect = lower value 1.01 | locus YIL125W, strain kgd1, stronger effect = lower value 0.995 | locus YIR030C, strain dcg1, stronger effect = lower value 1.01 | locus YJL092W, strain hpr5, stronger effect = lower value 1.02 | locus YJL095W, strain BCK1 (second series), stronger effect = lower value 1.01 | locus YJL095W, strain BCK1, stronger effect = lower value 0.999 and 1.02 | locus YJL115W, strain asf1, stronger effect = lower value 1.01 | locus YJL129C, strain trk1, stronger effect = lower value 1.02 | locus YJL134W, strain LCB3, stronger effect = lower value 1.01 | locus YJL154C, strain vps35, stronger effect = lower value 1.01 | locus YJL164C, strain tpk1, stronger effect = lower value 0.982 | locus YJL166W, strain qcr8, stronger effect = lower value 1.01 | locus YJL168C, strain set2, stronger effect = lower value 1.01 | locus YJL187C, strain SWE1 (second series), stronger effect = lower value 1.01 | locus YJL187C, strain SWE1, stronger effect = lower value 1.01 | locus YJR043C, strain POL32, stronger effect = lower value 0.994 | locus YJR066W, strain TOR1, stronger effect = lower value 0.957

From PubChem BioAssay AID1159580 (chemical genetic matrix, 2015)
